Data from PubChem BioAssay (NCI).
Several values for one entry are separate records, joined by “and”; a condition that tells them apart may be missing. Identical values can stand only once. About 83,000 compounds went through this panel and 20% of them were active in at least one assay; those are over-represented in the sample as a whole.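 Note: values are percent growth. 100 is the growth of untreated cells, values between 100 and 0 indicate rising inhibition; between -100 and 0 indicates cell death.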 Activity calls are given as the source filed them. The calls were made as follows: active = growth percent below 10; inactive = the rest.

What follows are compounds tested on NCI-H322M lung (assay: NCI-60 one-dose screen, 48 h (100 = growth as untreated, 0 = no growth, -100 = all killed)). Settings: 10 µM unless noted.
For CC(C)(C)OC(=O)N1CCC2(CC1)Oc1ccccc1[C@H]1CC(c3ccc(Br)cc3)=NN12, the growth was 86.6% (inactive). For Cc1cc(C(NC(=O)CCCCCNc2cccc3c2C(=O)N(C2CCC(=O)CC2=O)C3=O)c2cccc(N(C)C)c2)c(O)c2ncccc12 (centres undefined), the growth was 13.7% (inactive). In the case of O=C(c1ccc(O)cc1)C1[C@H](c2ccc(Cl)cc2)[C@@H](c2ccccc2)NC12C(=O)Nc1ccc(Br)cc12 (some centres undefined), the growth is reported as -4.19% (active). Cc1ccc(C(=O)C[n+]2cccc3c4ccccc4ccc32)cc1 was tested, and the growth was 43.3% (inactive). With C#CCN(C)CCCOc1ccc(N(CC)C(=O)c2cc(C(C)C)c(O)cc2O)cc1Cl the growth was 23.4% (inactive). O=C(OCCOCCO)N(c1cccc(Br)c1)c1nc(SCCN2CCOCC2)nc2c1cnn2CC(Cl)c1ccc(Br)cc1 (centres undefined) was tested, and the growth was 50.9% (inactive). For COc1ccc(-c2nc3ccc(-c4nnc(SCC(=O)Nc5ccc(/C(C)=N\O)cc5)o4)cc3[nH]2)cc1, the growth was 46.5% (inactive). For Clc1ccc2c(NCCNC34CC5CC(CC(C5)C3)C4)ccnc2c1, the growth was -61.7% (active). For CCOc1ccc(-c2cc(-c3cc(C(C)C)c(O)cc3C)nn2-c2ccc(S(N)(=O)=O)cc2)cc1, the growth was 66.6% (inactive). Cc1ccc(N=Nc2c(N)nn3c(-c4cc5cc(Br)ccc5oc4=O)ccnc23)cc1 was tested, and the growth was 83.6% (inactive). COc1ccc(SC2c3cc(OC)ccc3Oc3nc(N)c(C#N)c(N)c32)cc1 (centres undefined) was tested, and the growth was 83.5% (inactive). For O=C1Nc2ccc(F)cc2/C1=C/C(=O)c1cc2ccccc2oc1=O, the growth was 104% (inactive). With COc1ccc2[nH]cc(-c3cc(N)n4nc(-c5c[nH]c6ccccc56)cc4n3)c2c1 the growth was 18.3% (inactive). In the case of O=C1Nc2cc(-c3ccc(NS(=O)(=O)c4ccc(F)c(Cl)c4)cc3)ccc2/C1=C/c1ccc[nH]1, the growth is reported as 26.4% (inactive). CCOC(=O)/C(F)=C/C1CC1C1CCN(C(=O)OC(C)(C)C)CC1 (centres undefined) was tested, and the growth was 102% (inactive). CN1CCN(CCS(=O)(=O)Nc2cc(-c3ccc4ncnc(Nc5ccc(F)c(Cl)c5)c4c3)cnc2Cl)CC1 was tested, and the growth was -15.5% (active). For N#Cc1cc(-c2ccc3ncnc(N4CCc5cc(F)c(Cl)cc54)c3c2)cnc1N, the growth was 38.4% (inactive).

These compounds were tested on HOP-62 NSCLC in the same assay as above. Settings: 10 µM unless noted.
With O=c1ccc(Cn2c(C(F)(F)F)cc3c(Cl)ncnc32)c[nH]1 the growth was 94.7% (inactive). In the case of CC[C@]12C=CCN3CC[C@]4(C(=C(C(=O)OC)C1)Nc1cc(OC)c([C@@H]5[C@H]6O[C@H]6[C@@]6(CC)CC(C(=O)OC)=C7Nc8cc(O)ccc8[C@@]78CCN5[C@@H]68)cc14)[C@@H]32, the growth is reported as 32.2% (inactive). For COc1ccc2[nH]cc(-c3cc4nc(-c5cn(C)c6ncccc56)cc(N)n4n3)c2c1, the growth was 19.8% (inactive). In the case of COc1ccc2[nH]c(=O)cc(-n3ncc(C(=O)/C=C/c4cc(OC)c(OC)c(OC)c4)c3C)c2c1, the growth is reported as 0.688% (active). With COc1ccc(/C=C/c2nc3ccccc3n3c(-c4cccc([N+](=O)[O-])c4)nnc23)cc1 the growth was 25.4% (inactive). O=C(Nc1ccc(Cl)c(C(F)(F)F)c1)N1CCN(c2cc(-c3cn(-c4ccccc4)nc3-c3cccc(O)c3)ccn2)CC1 was tested, and the growth was 14.5% (inactive). For O=C1Nc2ccccc2/C1=C/C(=O)c1cc2ccccc2oc1=O, the growth was 101% (inactive). With CN1CCN(C(=O)Oc2cc3c(c4ccccc24)[C@H](CCl)CN3C(=O)c2cc3cc(OCCCN4CCC4)ccc3[nH]2)[C@H]2CSSC[C@H]21 the growth was -37.8% (active). For NS(=O)(=O)c1ccc(Nc2nc(N/N=C/c3cc(Br)c(O)c(Br)c3)nc(Nc3ccccc3)n2)cc1, the growth was 27% (inactive). In the case of COc1ccc2c(c1)C(Sc1ccc(Cl)cc1)c1c(nc(N)c(C#N)c1N)O2 (centres undefined), the growth is reported as 61.8% (inactive). For CS(=O)(=O)Nc1cccc(-n2c(COc3ccc(OC(F)(F)F)cc3)nc3ccccc32)c1, the growth was 96.2% (inactive) and 97.2% (inactive). For OCCn1cc(-c2nc3ccc4[nH]ncc4c3c3c2CCCC3)cn1, the growth was 57.7% (inactive). With Cn1cc(-c2cc(N)n3nc(-c4c[nH]c5ccc(F)cc45)cc3n2)c2cccnc21 the growth was -85.9% (active). With COc1ccc2c(c1)N=c1c-2cc2c(O)[nH]c(=S)n2c1=O the growth was 36.6% (inactive). O=C(NN1C(=O)/C(=C/C=C/c2ccc([N+](=O)[O-])o2)SC1=S)c1ccncc1 was tested, and the growth was -97.5% (active). For Cn1cc(-c2cc(N)n3nc(-c4c[nH]c5ccccc45)cc3n2)c2cc(Br)ccc21, the growth was -76.9% (active). Cn1cc(-c2cc(N)n3nc(-c4c[nH]c5ccccc45)cc3n2)c2ccccc21 was tested, and the growth was -85.4% (active). With O=C1c2cccc3c(N4CCN(c5ccccc5)CC4)ccc(c23)C(=O)N1c1cccc(-c2nn(-c3ccccc3)cc2-c2nc3ccccc3s2)c1 the growth was 110% (inactive). For O=C(c1ccc(O)cc1)C1[C@H](c2ccccc2Br)[C@@H](c2ccccc2)NC12C(=O)Nc1ccccc12 (some centres undefined), the growth was 59.8% (inactive). For COc1ccc(-c2cc(C(=O)N=Nc3c(O)[nH]c4ccc(Cl)cc34)c3ccccc3n2)cc1, the growth was -20.9% (active). With CC(C)(C)OC(=O)N1CCC2(CC1)Oc1ccccc1[C@H]1CC(c3ccc(Br)cc3)=NN12 the growth was 77% (inactive). Cc1cc(C(NC(=O)CCCCCNc2cccc3c2C(=O)N(C2CCC(=O)CC2=O)C3=O)c2cccc(N(C)C)c2)c(O)c2ncccc12 (centres undefined) was tested, and the growth was -22.6% (active). For O=C(c1ccc(O)cc1)C1[C@H](c2ccc(Cl)cc2)[C@@H](c2ccccc2)NC12C(=O)Nc1ccc(Br)cc12 (some centres undefined), the growth was -28.9% (active). In the case of Cc1ccc(C(=O)C[n+]2cccc3c4ccccc4ccc32)cc1, the growth is reported as 36.1% (inactive). For C#CCN(C)CCCOc1ccc(N(CC)C(=O)c2cc(C(C)C)c(O)cc2O)cc1Cl, the growth was 26% (inactive). O=C(OCCOCCO)N(c1cccc(Br)c1)c1nc(SCCN2CCOCC2)nc2c1cnn2CC(Cl)c1ccc(Br)cc1 (centres undefined) was tested, and the growth was 32.9% (inactive). In the case of COc1ccc(-c2nc3ccc(-c4nnc(SCC(=O)Nc5ccc(/C(C)=N\O)cc5)o4)cc3[nH]2)cc1, the growth is reported as 77% (inactive). In the case of Clc1ccc2c(NCCNC34CC5CC(CC(C5)C3)C4)ccnc2c1, the growth is reported as -76.7% (active). CCOc1ccc(-c2cc(-c3cc(C(C)C)c(O)cc3C)nn2-c2ccc(S(N)(=O)=O)cc2)cc1 was tested, and the growth was 65.4% (inactive). With Cc1ccc(N=Nc2c(N)nn3c(-c4cc5cc(Br)ccc5oc4=O)ccnc23)cc1 the growth was 47.7% (inactive). COc1ccc(SC2c3cc(OC)ccc3Oc3nc(N)c(C#N)c(N)c32)cc1 (centres undefined) was tested, and the growth was 68.2% (inactive). For O=C1Nc2ccc(F)cc2/C1=C/C(=O)c1cc2ccccc2oc1=O, the growth was 97.3% (inactive). COc1ccc2[nH]cc(-c3cc(N)n4nc(-c5c[nH]c6ccccc56)cc4n3)c2c1 was tested, and the growth was -45.2% (active). O=C1Nc2cc(-c3ccc(NS(=O)(=O)c4ccc(F)c(Cl)c4)cc3)ccc2/C1=C/c1ccc[nH]1 was tested, and the growth was 27.2% (inactive). With CCOC(=O)/C(F)=C/C1CC1C1CCN(C(=O)OC(C)(C)C)CC1 (centres undefined) the growth was 118% (inactive). In the case of CN1CCN(CCS(=O)(=O)Nc2cc(-c3ccc4ncnc(Nc5ccc(F)c(Cl)c5)c4c3)cnc2Cl)CC1, the growth is reported as 39.9% (inactive). For N#Cc1cc(-c2ccc3ncnc(N4CCc5cc(F)c(Cl)cc54)c3c2)cnc1N, the growth was 77.5% (inactive).
